Marburg entry inh = qHTS for inhibitors of binding or entry into cells for Marburg Virus; 300,000 compounds, 1.8% hits; Marburg virus pseudotyped entry inhibition, cell reporter; Potency, µM (series often up to 37.8 µM), hits mostly inhibitors; calls by dose curve; tested in HEK293 cells
FMDV inh = High Throughput Screening for Foot and Mouth Disease Virus Antivirals | 410,000 compounds, 1.2% hits | FMDV antiviral cell-based qHTS | Potency, µM (titrated, usually from 57.9 µM), most hits filed as inhibitors; calls by dose curve; tested in HEK293T cells; note: read-out not given here; nearly all actives have a fitted effect of over 45% in size
HCV inhibitor = qHTS Assay for Inhibitors of Hepatitis C Virus (HCV); 340,000 compounds, 3.4% hits; Huh7.5.1 HCVcc-Cre infection, luciferase reporter, 44 h; Potency, µM (top dose mostly 41.8 µM), actives largely listed as inhibitors; AID 651820, 2012; active = well fitted inhibition curve with a large enough effect; inconclusive = small, poorly fitted or top-dose-only effect, or another doubt; inactive = no such curve, though single readings can be large or run the other way
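After 44 h co-culture of compound, cells and HCVcc-Cre (~0.5 moi), substrate is added for 15 min at room temperature and luciferase measured over 15 sec. Cells were seeded at 1,000/well and pre-cultured 4 h.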
Lassa entry inh = qHTS for Inhibitors of binding or entry into cells for Lassa Virus; 300,000 compounds, 1.2% hits; Lassa virus pseudotype entry inhibition, cell reporter; Potency, µM (titrated, usually from 37.9 µM), hits mostly inhibitors; calls by dose curve; tested in HEK293 cells; note: nearly all actives have a fitted effect of over 50% in size
HCMV inh = qHTS Assay for inhibitors of the human cytomegalovirus (HCMV); 410,000 compounds, 4.5% hits; HFF cells, HCMV-luciferase reporter, 72 h; stronger effect = lower value; activity change, negative = inhibition, % at 57.5 µM; in the data active = activity change below about -60%; inconclusive = no clear call, values can overlap the other calls; inactive = above about -39%
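Inhibition of viral replication was scored as loss of reporter luminescence in HFFs infected with HCMV-luciferase (MOI 1 PFU/cell) for 72 h; compounds tested at 2 doses, normalized to buffer and Salinomycin controls.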
SARS PLpro yeast = qHTS of Yeast-based Assay for SARS-CoV PLP | S. cerevisiae expressing SARS-CoV PLpro, growth rescue | 330,000 compounds, 0.19% hits | Potency, µM (highest dose often 32.9 µM), most hits filed as activators; calls by dose curve; note: nearly all actives have a fitted effect of over 55% in size
Numbers stand for hits; - = inactive; ? = inconclusive; . = no result shown; [ ] = dose if it differs, or a comment. An excerpt weighted towards active compounds, which were near 8% of everything screened.

SMILES	Marburg entry inh	FMDV inh	HCV inhibitor	Lassa entry inh	HCMV inh	SARS PLpro yeast
OCCN1CCOCCN(CCO)CCOCC1	?	-	-	-	-92	-
Cc1ccc(NC(=O)c2cccc(S(=O)(=O)N3CCN(c4ccc(F)cc4)CC3)c2)nc1	?	?	?	?	-77	-
CN1CCN(c2ccc([N+](=O)[O-])cc2C(=O)N2CCOCC2)CC1	-	-	-	-	-	-
CN(C)S(=O)(=O)c1cccc(COC(=O)c2cc([N+](=O)[O-])ccc2N2CCOCC2)c1	-	?	13µM	?	-	-
C[C@]12CCC(=O)C[C@@H]1CC[C@@H]1[C@@H]2CC[C@]2(C)[C@@H](O)CC[C@@H]12	.	?	-	.	-61	-
CC(=O)NC(c1ccco1)c1cc(Cl)c2ccc(N3CCCCC3)nc2c1O (centres undefined)	.	.	.	.	.	-
CCN1C(=NCC(C)C)N[C@H](c2ccccc2)[C@H](C(=O)OC)[C@H]1C	-	.	.	-	.	.
CCN(C(=O)COC(=O)c1c(C)c(-c2ccccc2)nc2ccccc12)C1CCS(=O)(=O)C1 (centres undefined)	.	-	13µM	.	-	-
Cc1cc(C)c(NC(=O)Cn2c(=O)n(Cc3ccco3)c(=O)c3ccc(C(=O)NC4CCCC4)cc32)c(C)c1	-	-	.	-	-	.
C[C@H](NC(=O)CNC(=O)[C@@H](NC(=O)[C@H](Cc1ccccc1)NC(=O)CNC(=O)CNC(=O)[C@@H](N)Cc1ccccc1)[C@@H](C)O)C(=O)N[C@@H](CCCN=C(N)N)C(=O)N[C@@H](CCCCN)C(=O)N[C@@H](CO)C(=O)N[C@@H](C)C(=O)N[C@@H](CCCN=C(N)N)C(=O)N[C@H](CN)CCCCN	.	-[6.7 µM]	.	.	.	.
O=C(OCc1ccccc1C(F)(F)F)c1cc([N+](=O)[O-])ccc1N1CCOCC1	?	-	?	?	-	-
O=C1NC[C@@H](CCCCN2C[C@H](Cc3ccccc3)N(CCC3CCCCC3)C(=O)C2=O)N(Cc2ccccc2)C1=O	.	-	.	.	-	.
COc1cc(NC(=O)c2cc(-c3cccc(OC)c3)n[nH]2)cc(OC)c1	.	-	.	-	-	.
O=[N+]([O-])c1ccccc1-c1cc(-c2ccccc2)cc(-c2ccccc2)[n+]1Cc1ccccc1Cl	.	?	3.55µM	.	-96.8	-
N=c1n(CCN2CCCCC2)c2ccccc2n1CC(O)c1cccc(Br)c1 (centres undefined)	11.2µM	?	12.6µM	?	?	-
COC(=O)C(=Cc1ccc(-c2ccsc2C(=O)OC)o1)C(=O)OC	-	-	-	-	-	-
C[C@]12CCC3C(CC[C@H]4C[C@@H](O)CC[C@]34C)C1CC[C@@]2(O)C(F)(F)F (some centres undefined)	.	.	-	.	-61	-
COc1cc2c(cc1OC)[C@@H]1O[C@](CCCCN3C(=O)c4ccccc4C3=O)(C2)Oc2cc(C)n(Cc3ccccc3)c(=O)c21	-	.	.	.	.	.
CCCn1nc(C(=O)Nc2ccc3nc(N4CCOCC4)sc3c2)ccc1=O	?	12.6µM	?	?	-76.2	-
CC(=O)[C@@]1(O)CCC2C3CC[C@H]4C[C@@H](O)CC[C@]4(C)C3CC[C@@]21C (some centres undefined)	-	-	-	-	-	-
Cc1ccc(NC(=O)CN(C)C(=O)c2sc3cc(Cl)ccc3c2Cl)cc1	-	-	-[8.37 µM]	-	-	-
CCCN(CC(=O)Nc1ccccc1C)C(=O)C1CCN(S(=O)(=O)c2ccc3c(c2)OCCO3)CC1	.	-	-	.	-	.
CCOC(=O)c1c(C)oc2nc(C)nc(NCc3cccc(Cl)c3)c12	.	-	.	-	-	.
COc1ccc(C(=O)Nc2ccc3nc(N4CCOCC4)sc3c2)cc1OC	.	-	?	.	-	-
COC(=O)c1c(NC(=O)c2c(OC)cccc2OC)sc2c1CCCC2	.	-	.	-	-	.
SMILES	Marburg entry inh	FMDV inh	HCV inhibitor	Lassa entry inh	HCMV inh	SARS PLpro yeast
Cc1ccccc1NC(=O)C1CCN(S(=O)(=O)c2ccccc2)CC1	.	-	.	-	-77.6	.
O=C(NC(=O)c1c(Cl)cccc1Cl)Nc1ccc(Oc2cccnc2)nc1	-	-	-	-	-	-
CSC(=Nc1ccccc1)N=C(SCc1ccccc1)N(C)C	?	?	?	12.6µM	-101.4	.
CC(C)C[C@H](N)CSSC[C@@H](N)CC(C)C	1.3µM	.	.	.	.	.
COc1cccc(/C=N/N2CCN(c3ccc(Cl)cc3)CC2)c1OC	.	?	?	.	-69	-
Nc1c(S(=O)(=O)c2ccccc2)c2nc3ccccc3nc2n1/N=C/c1cccc(O)c1	-	-	14.1µM	-	-101.1	-
NC(C(=O)O)[C@H](O)C(=O)O (some centres undefined)	.	-	.	.	.	.
Cc1ccccc1OCCc1c(C)[nH]c(=S)[nH]c1=O	?	?	-	?	-63.9	-
O=C(O)c1ccc(Nc2ncnc3c2cnn3Cc2ccccc2)cc1	-	-	-	-	-	-
c1csc(CNc2nc(CN3CCCC(c4nc5ccccc5o4)C3)nc3ccccc23)c1 (centres undefined)	.	-	.	.	.	.
Nc1c(C(=O)NCc2ccco2)c2nc3ccccc3nc2n1CCN1CCOCC1	?	-	-	-	-94	-
O=C(OCc1ccccc1F)c1cc([N+](=O)[O-])ccc1N1CCOCC1	?	-	10µM	-	-	-
COc1ccc(Cn2c(N)c(C(=O)NCc3ccco3)c3nc4ccccc4nc32)cc1	?	-	?	?	-	-
CC(C)(C)c1ccc(NC(=O)Nc2ccc(F)cc2)cc1	?	-	10µM	?	-	-
CCN(C(=O)COC(=O)c1cc(-c2ccc(C)o2)nc2ccccc12)C1CCS(=O)(=O)C1 (centres undefined)	-	-	-	?	-	-
Cc1nn(Cc2cccc(C(=O)NC34CC5CC(CC(C5)C3)C4)c2)c(C)c1Br	?	?	14µM	?	-	-
CCOC(=O)/C(C#N)=C(/C)c1ccc(OC)cc1	-	-	32µM	-	-	-
O=C(Nc1ccc(S(=O)(=O)NCc2ccco2)cc1)c1cccc(F)c1	-	-	-	-	-	-
Cc1cccc(-c2nnc(SCCC(=O)O)o2)c1	?	?	.	1.3µM	-88	.
CN(C)CCn1c(C(=O)O)cc2ccccc21	?	-	-	-	-	-
COC(=O)c1c(NC(=O)CCCOc2ccc(C(C)(C)C)cc2)sc2c1C(C(=O)OC)CC2 (centres undefined)	.	35µM	.	?	-84	.
Cc1cc(NC(=O)c2ccc3c(c2)OCCO3)ccc1NC(=O)c1ccco1	?	-	?	?	-	-
COc1ccc(CCn2c(N)c(C(=O)NCc3ccco3)c3nc4ccccc4nc32)cc1	?	-	?	?	-75	-
Cc1ccc(-n2nnnc2SCC(=O)N2CCc3ccccc3C2)cc1	-	-	?	?	-	-
Cc1ccc(S(=O)(=O)Cc2nc(-c3ccc(C(=O)NCc4ccccc4)cc3)oc2C)cc1	.	-	.	-	-	.

Assay outcomes as filed in PubChem BioAssay.
